In the library only some 0.34% were active in any assay of this set; here they are far more common.
Tb PFK inh-1: blocks T. brucei phosphofructokinase; O15648; T. brucei PFK, ADP-Glo luminescence; Potency, µM (top dose mostly 57.5 µM), hits mostly inhibitors; 330,000 compounds, 0.17% hits; note: nearly all actives have a fitted effect of over 60% in size
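1.25 nM PFK with 0.5 mM F6P and 0.1 mM ATP in 0.1 M TEA pH 8.0, 5 mM MgCl2, incubated 45 min at room temperature; ADP measured by ADP-Glo luminescence; compounds titrated up to 57 uM.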
PI4K2A inh: inhibitors of human PI4K2A | AID 1346378 | purified PI4K2A, ADP-Glo luminescence, 1 h; hits give low values | 420,000 compounds, 0.13% hits | activity change, negative = inhibition, % at 76.9 µM; in the data active = activity change below about -50%; inconclusive = mostly about -30% to -49%
Target sequence (Q9BTU6 whole entry, looked up): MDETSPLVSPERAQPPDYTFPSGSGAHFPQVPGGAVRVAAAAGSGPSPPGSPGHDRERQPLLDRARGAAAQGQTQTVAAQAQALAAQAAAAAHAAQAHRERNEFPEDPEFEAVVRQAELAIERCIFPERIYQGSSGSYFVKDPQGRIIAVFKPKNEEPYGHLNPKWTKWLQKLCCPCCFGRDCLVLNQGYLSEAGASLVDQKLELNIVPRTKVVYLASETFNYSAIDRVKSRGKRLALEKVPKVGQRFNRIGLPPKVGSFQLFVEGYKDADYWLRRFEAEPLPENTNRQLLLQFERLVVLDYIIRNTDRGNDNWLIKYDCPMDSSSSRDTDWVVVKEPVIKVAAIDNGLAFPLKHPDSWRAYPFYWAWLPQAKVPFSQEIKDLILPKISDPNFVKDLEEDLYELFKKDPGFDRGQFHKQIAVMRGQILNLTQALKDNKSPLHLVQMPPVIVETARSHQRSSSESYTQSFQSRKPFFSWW
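In this quantitative HTS, ADP production by PI4K2A was quantified luminescently after 1 h at ambient temperature; 100 microM adenosine served as plate-quality control.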
Pin1 inh: blocks the human prolyl isomerase Pin1. Q13526. Pin1 FP peptide displacement, HiFluor488, 10 min. 390,000 compounds, 0.009% hits. Potency, µM (highest dose often 115 µM), actives largely listed as inhibitors; active = well fitted inhibition curve with a large enough effect in the polarisation, with a control signal flat, not every such curve was filed as active; inconclusive = small, poorly fitted or top-dose-only effect, or effect the other way, or a change in a side signal; inactive = no such curve, though single readings can be large or run the other way; the % refers to the polarisation
Target sequence (Q13526 whole entry, looked up): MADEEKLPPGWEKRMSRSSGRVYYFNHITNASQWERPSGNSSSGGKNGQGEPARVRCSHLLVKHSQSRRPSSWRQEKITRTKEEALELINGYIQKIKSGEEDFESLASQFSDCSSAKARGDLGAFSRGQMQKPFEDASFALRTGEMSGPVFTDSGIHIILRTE
BCR signal inh: blocks chronic active B-cell receptor signaling; 340,000 compounds, 0.05% hits; ABC-DLBCL IkBa-CBG/CBR reporter, luminescence ratio, 4 h; Potency, µM (doses to about 46.1 µM), most hits filed as inhibitors; active = well fitted inhibition curve with a large enough effect in the signal ratio, with a control signal flat, not every such curve was filed as active; inconclusive = small, poorly fitted or top-dose-only effect, or effect the other way, or a change in a side signal; the % refers to the signal ratio
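Doxycycline induced both beetle luciferases in TMD8 lymphoma cells; IKK-driven degradation limits the IkappaBalpha-fused green signal, while red luminescence normalises for cell number and nonspecific effects. Compounds tested up to 46 uM, 4 hrs.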
Tb PGK inh: inhibitors of T. brucei phosphoglycerate kinase. PGK/GAPDH coupled, Kinase-Glo luminescence, 60 min. Potency, µM (titrated, usually from 57.5 µM), usual class: inhibitors. 380,000 compounds, 0.043% hits; note: nearly all actives have a fitted effect of over 60% in size
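Recombinant glycosomal PGK reaction used 1,3-bisphosphoglycerate generated in-well by GAPDH (100nM final) in 100mM TEA pH 7.6, 5mM MgCl2, 0.01% Tween-20. After 60 minutes at room temperature, ATP was read by Kinase-Glo Plus luminescence end-point.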
Tb PFK KinaseGlo: orthogonal confirmation of T. brucei phosphofructokinase inhibitors. shares compounds with Tb PFK inh-1. Tb PFK enzyme, ATP depletion, Kinase-Glo Plus luminescence. Potency, µM (highest dose often 57.5 µM). 1,100 compounds, 47% hits; calls by dose curve; note: nearly all actives have a fitted effect of over 60% in size
Tb PFK inh-2: validation of T. brucei phosphofructokinase inhibitors; Potency, µM (top dose mostly 57.5 µM), hits mostly inhibitors; 1,100 compounds, 41% hits; purified T. brucei PFK, ADP-Glo luminescence, 45 min; shares compounds with Tb PFK inh-1; note: nearly all actives have a fitted effect of over 60% in size
A number is an active result; – = inactive; ? = inconclusive; · = no result shown; ! = a repeat was not active. Unless noted, calls come from the whole dose curve; as a rule, active = well fitted curve in the direction sought with a large enough effect; inconclusive = small, poorly fitted or top-dose-only effect, or another doubt; inactive = no such curve, though single readings can be large; an effect the other way counts as inactive or inconclusive.

SMILES	Tb PFK inh-1	PI4K2A inh	Pin1 inh	BCR signal inh	Tb PGK inh	Tb PFK KinaseGlo	Tb PFK inh-2
CC(=O)c1ccc2c(c1)C1C(Cl)C(Sc3ccccc3[N+](=O)[O-])CC1C(C(=O)O)N2 (centres undefined)	–	–	?	–	?	·	·
Nc1c(C(=O)N/N=C/c2cccnc2)oc2nc(-c3ccco3)cc(-c3ccco3)c12	–	–	?	?	–	·	·
O=C(Nc1cccc(-c2nn3c(=O)cc(N4CCNCC4)nc3s2)c1)C1CCNCC1	·	·	–	·	·	·	·
CC1(C)CC(=O)C(C(C2=C(O)CC(C)(C)CC2=O)c2cccs2)C(=O)C1 (centres undefined)	?	–	–	–	–	–	?
CN(C)c1ccc(/C=N\NC(=O)c2ccc(Cn3cc(Cl)cn3)cc2)cc1	12µM	–	–	–	–	2.7µM	3.4µM
Cc1ccc(NS(=O)(=O)c2cc3c(cc2N2CCCCC2)NC(=O)CC3)cc1C	·	·	–	·	·	·	·
O=C(Nc1ccc(Cl)cc1)Nc1cccnc1	17µM	–	–	–	·	?	?
CC(=O)CSc1nnc(Cc2ccc([N+](=O)[O-])cc2)o1	?	–	–	–	–	?	–
O=C(C1CCN(c2ncnc3c2nc2n3CCCCC2)CC1)N1CCN(c2cccc(Cl)c2)CC1	9.5µM	–	–	–	–	24µM	?
O=C(Cc1ccc(Br)cc1)N/N=C/c1cccnc1	17µM	–	–	–	–	13µM	?
O=C(COC(=O)Cc1ccc(Cl)c(Cl)c1)Nc1ccc2[nH]c(=O)[nH]c2c1	21µM	–	–	–	–	?	13µM
Cc1[nH]c2c(Cl)cccc2c1CCN	19µM	–	–	–	–	11µM	11µM
COc1ccc(CN(Cc2ccccn2)C(=O)CN2C(=O)COc3ccccc32)cc1	–	–	–	–	–	·	·
COc1ccc(O)c(C2Nc3ccccc3C(=O)N2Cc2ccccc2)c1 (centres undefined)	·	·	–	·	·	·	·
COc1cccc(N2CC(C(=O)Nc3ccc(F)cc3)CC2=O)c1 (centres undefined)	19µM	–	–	–	–	–	–
CN(C)[C@@H](CCOc1cccc2ccccc12)c1ccccc1	·	–	·	·	·	·	·
O=[N+]([O-])c1cc(Cl)c(O)c2ncccc12	–	–	–	?	–	·	·
O=S(=O)(c1ccc2ccccc2c1)N1CCOCC1	–	–	–	–	–	·	·
CCOC(=O)C1CCCN(C(=O)Cn2sc3nc(C)cc(C)c3c2=O)C1 (centres undefined)	1.5µM	–	–	?	–	?	3.8µM
CCOC(=O)C1CCN(c2ccc(Cl)nn2)CC1	–	–	–	?	–	·	·
Cc1ccc(NS(=O)(=O)c2cc3c(cc2Cl)NC(=O)C3)cc1C	·	·	–	·	·	·	·
Cc1occc(=O)c1OC(=O)Nc1ccc(Cl)c(Cl)c1	30µM	–	–	?	–	?	?
O=C(COC(=O)/C=C/c1ccco1)Nc1ncc(C(F)(F)F)cc1Cl	17µM	–	?	–	13µM	11µM	13µM
CCCN1C(=O)S/C(=C/c2ccc(N3CCOCC3)o2)C1=O	?	–	?	–	–	–	–
CCOc1ccc(C(C)=O)cc1N1C(=O)C2C3C=CC(O3)C2C1=O (centres undefined)	?	–	–	?	–	–	?
SMILES	Tb PFK inh-1	PI4K2A inh	Pin1 inh	BCR signal inh	Tb PGK inh	Tb PFK KinaseGlo	Tb PFK inh-2
Cc1c(NC(=O)c2ccc(Cl)c([N+](=O)[O-])c2)cccc1-n1cnnn1	?	–	–	–	–	?	?
O=C(O)/C=C/c1cccnc1	–	–	–	–	–	·	·
C/C(=N\NC(=O)c1cc2ccccc2cc1O)c1cccs1	–	–	–	–	–	·	·
COc1ccc(C(=S)Nc2ccc(C)cc2)cc1	–	–	?	–	–	·	·
NC(=O)C1(N2CCCCC2)CCN(CCCN2c3ccccc3CCc3ccc(Cl)cc32)CC1	·	–	·	·	·	·	·
Cc1cc(C)c2c(=O)n(CC(=O)N3CCC(N4CCCCC4)CC3)sc2n1	2.4µM	–	–	?	–	?	3µM
CCCN1C(=O)S/C(=C\c2ccc(N3CCOCC3)o2)C1=O	?	–	?	–	–	·	·
CCCNC(=O)Cn1sc2nc(C)cc(C)c2c1=O	8.5µM	–	–	–	–	?	8.5µM
CCOC(=O)C1=C(C)N[C@@]2(O)c3ccccc3C(=O)[C@@]12O	–	–	–	–	–	·	·
CCCCC(=O)Nc1ccc(F)c(Cl)c1	?	–	–	–	–	?	–
Cc1ccc(NC(=O)Nc2ccc(S(N)(=O)=O)cc2)cc1	21µM	–	–	–	–	13µM	?
O=C1CC(N2CCN(c3ccc(Cl)c(Cl)c3)CC2)C(=O)N1 (centres undefined)	6µM	–	–	–	–	?	?
O=C1CCc2cc(S(=O)(=O)Nc3cc(F)cc(Cl)c3)c(F)cc2N1	·	·	–	·	·	·	·
O=C1CC(c2cccnc2)=NN1c1ccc(Cl)cc1Cl	?	–	–	–	–	–	–
COc1cccc(NC(=O)c2csc3c2CCCC3)c1	–	–	–	–	–	·	·
O=C(Cc1ccccc1)NNC(=O)Nc1ccc(Cl)c(Cl)c1	–	–	–	?	–	·	·
Cc1nc2ccc(S(=O)(=O)N3CCN(S(=O)(=O)c4c(F)cccc4F)CC3)cc2s1	·	·	–	·	·	·	·
CCOC(C(=O)OCCN(C)C)(c1ccccc1)c1ccccc1	·	–	·	·	·	·	·
Cc1ccc(-c2csc3n[nH]c(=S)n23)cc1	?	–	–	–	–	0.3µM	0.43µM
CC(C)(C)C1CCC(CC2=C(O)c3ccccc3C(=O)C2=O)CC1 (centres undefined)	·	–	·	·	·	·	·
O=C(NCc1cccc(Cl)c1)c1ccc2c(c1)OCO2	?	–	–	–	–	24µM	30µM
COc1ccc(OC)c(NC(=O)C(OC(=O)CNC(=O)c2ccccc2)c2ccccc2)c1 (centres undefined)	·	·	–	·	·	·	·
O=C(C1CCN(S(=O)(=O)c2cccnc2)CC1)N1CCN(c2cccc(Cl)c2)CC1	21µM	–	–	–	–	?	–
CC(c1ccco1)N(C)c1ncnc2ccc(-c3ccc4c(c3)OCO4)cc12 (centres undefined)	·	·	–	·	·	·	·
O=C(COc1ccc([N+](=O)[O-])cc1)Nc1ccc(S(=O)(=O)N2CCOCC2)cc1	?	–	–	–	–	21µM	27µM
CC[C@@H]([C@H](C)O)n1ncn(-c2ccc(N3CCN(c4ccc(OC[C@@H]5CO[C@@](Cn6cncn6)(c6ccc(F)cc6F)C5)cc4)CC3)cc2)c1=O	·	–	·	·	·	·	·
Cc1c(NC(=O)c2ccc(S(=O)(=O)N(C)C)cc2)cccc1-n1cnnn1	–	–	–	–	–	·	·
O=C(OCC(=O)N1CCN(c2cccc(Cl)c2)CC1)c1ccco1	21µM	–	–	–	–	24µM	?
CC(/C=C\c1cccnc1)=C/C(=O)O	15µM!	–	–	–	?	?	27µM

Screening results deposited in PubChem BioAssay by National Center for Advancing Translational Sciences (NCATS).
